The source of these data is PubChem BioAssay (NCATS).

Records with an inconclusive call do not appear. A call without a number means that no potency is given here. Activity calls are given as the source filed them. The call rests on the fitted dose curve; in most records, active means well fitted inhibition curve with a large enough effect; inconclusive means small, poorly fitted or top-dose-only effect; inactive means flat fitted curve, though single readings scatter.
Potency means the concentration at half of the fitted maximal effect.

This experiment deals with Ubiquitin carboxyl-terminal hydrolase 1 (Homo sapiens) (UniProt O94782). Kind of experiment: Inhibitors of USP1/UAF1: Pilot qHTS (AID 504865). Further: nearly all actives have a fitted effect of over 35% in size. The following applies: purified USP1/UAF1, Ub-rhodamine cleavage fluorescence; series mostly up to 114 µM. The source says: Deubiquitinating enzymes (DUBs) are a class of enzymes that can cleave isopeptide bond formed between the C-terminal carboxylate of ubiquitin and a lysine side-chain amino group on the target protein. Among them, ubiquitin specific proteases (USPs) constitute the largest DUB family. Human USPs are emerging as promising targets for pharmacological intervention because of their connection to a number of human diseases, including prostate, colon and breast cancer (1, 2), pediatric acute lymphoblastic leukemia (3), and familial cylindromatosis (4). The advantage of inhibiting USPs lies in the potential specificity of therapeutic intervention that can lead to better efficacy and reduce nonspecific side effects.
Sequence of Ubiquitin carboxyl-terminal hydrolase 1 (Homo sapiens) (O94782 whole entry, looked up): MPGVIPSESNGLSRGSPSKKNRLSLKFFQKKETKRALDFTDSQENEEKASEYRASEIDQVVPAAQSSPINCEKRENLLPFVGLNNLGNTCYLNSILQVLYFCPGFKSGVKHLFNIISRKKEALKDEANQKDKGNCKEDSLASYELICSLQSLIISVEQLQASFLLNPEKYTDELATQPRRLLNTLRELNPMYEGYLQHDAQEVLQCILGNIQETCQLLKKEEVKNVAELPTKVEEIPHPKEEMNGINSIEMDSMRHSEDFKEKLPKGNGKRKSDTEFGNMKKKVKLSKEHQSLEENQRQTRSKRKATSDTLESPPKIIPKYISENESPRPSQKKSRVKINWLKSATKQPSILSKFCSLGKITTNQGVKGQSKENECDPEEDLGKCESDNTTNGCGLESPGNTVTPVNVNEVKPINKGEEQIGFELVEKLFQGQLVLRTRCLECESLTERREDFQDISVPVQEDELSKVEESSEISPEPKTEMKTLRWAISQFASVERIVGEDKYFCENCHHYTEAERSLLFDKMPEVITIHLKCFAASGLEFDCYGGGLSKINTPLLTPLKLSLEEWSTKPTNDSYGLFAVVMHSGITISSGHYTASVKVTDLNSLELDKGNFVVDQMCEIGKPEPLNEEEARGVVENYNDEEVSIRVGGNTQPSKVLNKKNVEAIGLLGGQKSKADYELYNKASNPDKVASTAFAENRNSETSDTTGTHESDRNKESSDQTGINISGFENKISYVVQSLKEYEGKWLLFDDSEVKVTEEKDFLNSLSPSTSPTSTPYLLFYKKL
In a collaboration between the University of Delaware and the NIH Chemical Genomics Center, a high-throughput screen assay was developed to screen for USP1/UAF1 inhibitors. This miniaturized assay has a fluorescent read-out and is used to screen the NIH Molecular Libraries Small Molecule Repository (MLSMR) in order to identify a small molecule that inhibits USP1.
NIH Chemical Genomics Center [NCGC]
NIH Molecular Libraries Probe Centers Network [MLPCN]
Assay Submitter (PI): Zhihao Zhuang, University of Delaware
1. Priolo, C., et al. (2006) The isopeptidase USP2a protects human prostate cancer from apoptosis. Cancer Res 66, 8625-8632
2. Popov, N., et al. (2007) The ubiquitin-specific protease USP28 is required for MYC stability. Nat Cell Biol 9, 765-774
3. De Pitta, C., et al. (2005) A leukemia-enriched cDNA microarray platform identifies new transcripts with relevance to the biology of pediatric acute lymphoblastic leukemia. Haematologica 90, 890-898
4. Kovalenko, A., et al. (2003) The tumour suppressor CYLD negatively regulates NF-kappaB signalling by deubiquitination. Nature 424, 801-805
3 microliters of reagents (buffer in columns 3 and 4 as negative control and 1nM USP1/UAF1 complex in columns 1, 2, and 5-48) are dispensed into Greiner black solid bottom 1536-well assay plates. Compounds are then transferred via Kalypsys pin tool equipped with 1536-pin array (10nl slotted pins, V&P Scientific, San Diego, CA). Following an incubation step of 15 min at room temperature, 1ul of Ub-Rho substrate (150nM final concentration) is added to initiate the reaction. The plates are immediately centrifuged at 1000 rpm for 15 seconds, and subsequently transferred to a ViewLux high-throughput CCD imager (PerkinElmer) wherein kinetic measurements of fluorescence are acquired using 480 nm excitation/540 nm emission filter set (6 reads every 60 seconds, see Table 1). All reagents are diluted in an assay buffer consisting of 50mM HEPES (pH 7.8), 0.5mM EDTA, 0.1 mg/ml BSA, 1mM TCEP, and 0.01% Tween-20.
Background: Quantitative high-throughput screening tests each substance at several concentrations.
Take `O=C(CCN1CCN2CCCC2C1)N1c2ccccc2Sc2ccc(Cl)cc21` (stereo not given): the Potency entry was “inactive”.

Consider `NC(=S)N/N=C/c1cccnc1`, for which the Potency entry was “inactive”.

Regarding `COc1cc(O)c(C(=O)c2ccccc2)cc1S(=O)(=O)O`, the Potency result is “inactive”. As for `NC(=O)n1c(O)c(C(=O)c2cccs2)c2cc(Cl)ccc21`, the entry is “inactive”. Regarding `COc1ccc2c(c1)c1c3n2CCN(C)C3=NCC1`, the Potency result is “inactive”. Turning to `C#C[C@]1(O)CC[C@H]2[C@@H]3CCC4=Cc5oncc5C[C@]4(C)[C@H]3CC[C@@]21C`, the Potency entry was “inactive”.

Turning to `CN1CCN(CCC(=O)N2c3ccccc3Sc3ccc(C(F)(F)F)cc32)CC1`, the Potency entry is “inactive”. As for `Cc1cccc(C)c1NC(=O)CN1CCCCCC1`, the entry is “inactive”; as for `CC(=O)OC[C@H]1O[C@@H](n2ncc(=O)[nH]c2=O)[C@H](OC(C)=O)[C@@H]1OC(C)=O`, “inactive”. On to `C[N+]1(CC2COC(c3ccccc3)(C3CCCCC3)O2)CCCCC1` (stereo not given), for which the Potency result is “inactive”. As for `Cc1c[nH]c2ccccc12`, the entry is “inactive”; as for `N=C(N)N1CCc2ccccc2C1`, “inactive”. As for `CC(=O)O[C@]1(C(C)=O)CC[C@H]2[C@@H]3C=C(Cl)C4=CC(=O)CC[C@]4(C)[C@H]3CC[C@@]21C`, the entry is “inactive”; as for `CN(C)CCN1C(=O)c2ccccc2N(C)c2ccccc21`, “inactive”; as for `CCCCNC(=O)NS(=O)(=O)c1ccc(N)cc1`, “inactive”.

For `CCCCCN=C(N)N/N=C/c1c[nH]c2ccc(OC)cc12`, the Potency entry was “inactive”. As for `Nc1ccc(S(=O)(=O)Nc2cnc3ccccc3n2)cc1`, the entry is “inactive”; as for `CC(C)(C)NC[C@H](O)COc1cccc2c1CCCC2=O`, “inactive”; as for `CC1=C(C(=O)O)N2C(=O)[C@@H](NC(=O)[C@H](N)c3ccccc3)[C@H]2SC1`, “inactive”. As for `Clc1cccc(C(c2ccc3nc[nH]c3c2)n2ccnc2)c1` (stereo not given), the entry is “inactive”. To `CCCCCCCCCCCCCC(=O)OC(C)C` belongs “inactive”; to `CN(C)C(=O)Nc1ccc(Cl)c(Cl)c1`, “inactive”; to `CCOC(=O)c1c(N)sc2c1CCN(Cc1ccccc1)C2`, “inactive”. Regarding `COc1ccccc1N1CCN(CCCCNC(=O)c2ccc(-c3ccc(C(C)=O)cc3)cc2)CC1`, the Potency result was “inactive”. For `CC(C)=CCOc1ccc(/C=C/C(=O)c2ccc(OCC=C(C)C)cc2OCC(=O)O)cc1`, the Potency is 79.4 µM (active). To `CCCCCCCCCCCCCC[N+](C)(C)Cc1ccccc1` belongs 28.2 µM (active); to `CN1CCN(c2c(F)cc3c(=O)c(C(=O)O)cn4c3c2SCC4)CC1`, “inactive”; to `c1ccc(CC2=NCCN2)cc1`, “inactive”. As to `COc1cc(C(=O)N2CCCCCCC2)cc(OC)c1OC`, the Potency result is “inactive”.

Regarding `C/C=C/c1ccc(O)c(OC)c1`, the Potency result was “inactive”.

Turning to `CCOc1ccc(NC(C)=O)cc1`, the Potency result was “inactive”. As for `CC(=O)N[C@@H](CCC(=O)O)C(=O)O`, the entry is “inactive”; as for `OC[C@H]1O[C@@H]2O[C@H]3[C@H](O)[C@@H](O)[C@@H](O[C@H]4[C@H](O)[C@@H](O)[C@@H](O[C@H]5[C@H](O)[C@@H](O)[C@@H](O[C@H]6[C@H](O)[C@@H](O)[C@@H](O[C@H]7[C@H](O)[C@@H](O)[C@@H](O[C@H]8[C@H](O)[C@@H](O)[C@@H](O[C@H]1[C@H](O)[C@H]2O)O[C@@H]8CO)O[C@@H]7CO)O[C@@H]6CO)O[C@@H]5CO)O[C@@H]4CO)O[C@@H]3CO`, “inactive”; as for `CCCCN=C(N)N=C(N)N`, “inactive”. As for `NCCNC(=O)c1ccc(Cl)cn1`, the entry is “inactive”. As for `CC(C(=O)O)c1cccc(Oc2ccccc2)c1` (stereo not given), the entry is “inactive”; as for `O=c1[nH]c(=O)n([C@H]2C[C@H](O)[C@@H](CO)O2)cc1F`, “inactive”. Take `CCCCc1cc2ccccc2c(OCCN(C)C)n1`: the Potency result was “inactive”. To `CCOCCn1c(N2CCCN(C)CC2)nc2ccccc21` belongs “inactive”; to `COc1ccc(CCN(C)CCCN2CCc3cc(OC)c(OC)cc3CC2=O)cc1OC`, “inactive”.
